# High-throughput results deposited in PubChem by The Scripps Research Institute Molecular Screening Center.
# Most compounds without a hit are left out; they make up all but 0.9% or so of the library.
# SRC2 TRFRET art: TR-FRET signal artefacts, primary screen, artefact control for PPARgamma SRC-2 agonist project, biochemical | TR-FRET artefact counter-screen; hits give high values | TR-FRET ratio at 8 µM | actives 0.4% (n = 200,000)
# PPARg SRC3 recr: PPARgamma agonists recruiting SRC-3 coactivator, primary screen, biochemical; biochemical PPARgamma/SRC-3 coactivator recruitment assay; activation, % at 8 µM; actives 0.26% (n = 200,000); in the data active means activation above about 23%;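 further: 0% = DMSO and 100% = reference agonist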
# Target sequence (P37231 whole entry, looked up): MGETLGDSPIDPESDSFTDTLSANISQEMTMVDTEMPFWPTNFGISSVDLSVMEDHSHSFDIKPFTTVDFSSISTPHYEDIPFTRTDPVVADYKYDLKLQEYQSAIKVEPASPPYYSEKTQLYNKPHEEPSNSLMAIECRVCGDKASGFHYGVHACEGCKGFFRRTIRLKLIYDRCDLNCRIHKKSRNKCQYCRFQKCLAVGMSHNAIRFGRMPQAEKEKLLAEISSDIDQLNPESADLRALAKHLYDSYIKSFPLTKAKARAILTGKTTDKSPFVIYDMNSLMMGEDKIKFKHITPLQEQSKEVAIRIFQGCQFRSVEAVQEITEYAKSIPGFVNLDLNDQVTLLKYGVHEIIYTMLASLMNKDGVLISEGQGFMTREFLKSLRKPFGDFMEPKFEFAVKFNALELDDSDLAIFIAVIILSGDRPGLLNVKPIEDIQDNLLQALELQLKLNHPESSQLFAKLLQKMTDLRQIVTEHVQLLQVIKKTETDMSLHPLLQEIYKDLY
# PPARg SRC-2 ag: agonists of PPARg-SRC-2 recruitment, primary screen, biochemical, HTS; AID 1032, 2008; actives 0.34% (n = 200,000); activation, % at 8 µM; PPARgamma LBD-SRC-2 recruitment; in the data active means activation above about 22%;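 further: 0% = vehicle and 100% = reference agonist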
# PPARg SRC-1 ag: PPARgamma agonists recruiting SRC-1 coactivator, primary screen, biochemical. activation, % at 8 µM. Peroxisome proliferator-activated receptor gamma (Homo sapiens), P37231. PPARgamma-SRC-1 coactivator recruitment biochemical assay. actives 0.41% (n = 200,000); in the data active means activation above about 19%;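 further: 0% = DMSO and 100% = reference agonist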
# SRC1 TRFRET art: TR-FRET detection interference compounds, primary screen, artefact control for PPARgamma SRC-1 recruitment agonists, biochemical, TR-FRET emission ratio; TR-FRET detection artefact counter-screen; hits give high values; TR-FRET ratio at 8 µM; actives 0.34% (n = 99,000); in the data active means TR-FRET ratio above about 2300
# SRC3 TRFRET art: TR-FRET detection interference compounds, artefact control for PPARgamma SRC-3 recruitment agonists, biochemical, TR-FRET ratio; TR-FRET artefact counter-screen, PPARgamma/SRC-3 format; hits give high values; TR-FRET ratio at 8 µM; actives 0.39% (n = 99,000); AID 1048, 2008
# * = called active by the depositor; · = no result shown. Unless noted, no stated cut-off is given here; in the data, active means TR-FRET ratio above about 2000; inactive means the rest.
SMILES,SRC2 TRFRET art,PPARg SRC3 recr,PPARg SRC-2 ag,PPARg SRC-1 ag,SRC1 TRFRET art,SRC3 TRFRET art
On1nnc2c3ccccc3c3ccccc3c21,1643,1.4,5.4,6.2,1861,1641
Cc1nnc(SCC(=O)Nc2ccc(S(=O)(=O)N3CCCC3)cc2)n1N,1640,0.2,5.3,6.0,·,·
Cc1nn(-c2ccc(F)cc2)c(C)c1CN1CCN(CCC(C)C)C(CCO)C1 (stereo not given),1609,-2.0,5.0,0.7,1721,1544
O=C(Nc1cc(S(=O)(=O)N2CCOCC2)ccc1N1CCCC1)c1ccc2c(c1)S(=O)(=O)c1ccccc1C2=O,1978*,0.0,4.2,-1.2,2072,1512
CCOc1cc(Br)ccc1S(=O)(=O)N1CCC(C(N)=O)CC1,1366,-2.6,1.4,-3.3,1680,1611
CCc1ccc(CN(C)C(=O)CCc2nnc(CCc3ccccc3OC)o2)nc1,1327,4.1,3.2,4.5,1727,1653
COc1ccccc1C(=O)NC(=S)/C=C1/N(C)c2ccccc2C1(C)C,1664,10.7,17.1,13.1,2384*,1894
O=C(Nc1ccc2oc(-c3ccncc3)nc2c1)c1c(F)c(F)c(F)c(F)c1F,1536,8.9,-1.8,48.3*,·,·
CCN(C(=O)COC(=O)c1c2c(nc3ccccc13)/C(=C/c1ccccc1)CC(C)C2)C1CCS(=O)(=O)C1 (stereo not given),1594,-2.9,-4.9,-3.6,2002,1443
Cc1ccccc1OCC(=O)Nc1sc(C(=O)Nc2cccc(C)c2C)c(C)c1C#N,1740,5.2,5.0,23.7*,·,·
O=C(CSc1ccccc1)NCCCN1CCOCC1,1558,-12.5,-2.6,4.2,·,·
O=C(Cc1c(Cl)cccc1Cl)OCC(=O)N1CCN(C(=O)c2ccco2)CC1,1634,1.2,6.1,2.3,1736,1602
CC(C)CSC1=NSC2=NC(=O)/C(=C\c3coc4ccccc4c3=O)C(=N)N12,1797,11.5,4.6,6.7,1912,1817
CCc1nn(CC(=O)NCCCN(CC)Cc2ccccc2)c(=O)c2cc3sccc3n12,2044*,-5.8,3.5,-3.9,·,·
O=C(CSc1ncnc2c1cnn2CCc1ccccc1)Nc1cccc(C(F)(F)F)c1,1380,-3.0,3.8,-3.8,·,·
CC(=O)Nc1ccc(N2C(C(C)=O)=NN(c3ccc(Cl)cc3)C2c2sccc2C)cc1 (stereo not given),1360,-1.4,-7.3,-1.2,·,·
COc1ccccc1C(=O)N1c2ccccc2Sc2ccccc21,1478,3.0,-0.7,-2.5,1706,1597
O=C(CSc1nc2ccccc2c(=O)n1-c1ccc(F)cc1)Nc1ccc(Cl)c(S(=O)(=O)N2CCOCC2)c1,2212*,15.5,17.1,5.2,2261,2299*
COc1ccc(C2CC(c3ccccc3)=NN2C(=O)COC(=O)c2cccc(S(=O)(=O)N3CCOCC3)c2)cc1 (stereo not given),2061*,7.7,15.9,11.8,2459*,2328*
COC(=O)c1ccc(C(=O)OC)c(-n2c(=O)c3ccccc3c3ccccc3c2=O)c1,1531,-2.4,0.8,5.6,2104,1641
CC(C(=O)Nc1ccc2c(c1)OCCO2)c1ccc([N+](=O)[O-])cc1 (stereo not given),1717,4.7,0.5,-1.9,1602,2361*
c1ccc2sc(N3CCOCC3)nc2c1,1698,-1.2,8.8,6.3,·,·
FC(F)(F)c1cccc(NC(=S)NCc2ccc(Cl)cc2)c1,1667,6.5,3.2,6.3,1768,2072*
COc1ccc(C(=O)Nn2c(SCC(=O)c3ccc(Cl)cc3)nc3ccccc3c2=O)cc1,2000*,7.0,5.5,-1.4,·,·
COC(=O)c1ccc(COC(=O)c2ccc(S(=O)(=O)N3CCC(C)CC3)cc2)o1,1607,7.2,6.7,21.4*,·,·
SMILES,SRC2 TRFRET art,PPARg SRC3 recr,PPARg SRC-2 ag,PPARg SRC-1 ag,SRC1 TRFRET art,SRC3 TRFRET art
O=c1c(-c2n[nH]c(=S)n2-c2ccccc2)cccn1Cc1cccc(Cl)c1,1986*,6.1,12.5,15.6,2294,1865
Cc1ccc(S(=O)(=O)N2CCCCC2)cc1NC(=O)CSc1nccn1C,1736,3.1,-4.3,3.9,2368*,1625
Cc1cccc2nc(-c3ccccc3)nc(N[C@@H](CO)c3ccccc3)c12,1588,1.6,8.0,7.3,1742,1386
CCS(=O)(=O)N1CCN(C2CCC(c3ccccc3)CC2)CC1 (stereo not given),1733,2.6,2.5,20.2*,·,·
CS(=O)(=O)c1ccc(C(=O)OCC(=O)NC2CCS(=O)(=O)C2)cc1[N+](=O)[O-] (stereo not given),1491,4.0,2.4,2.9,1767,1652
N#Cc1ccccc1Sc1ccccc1C(=O)OCc1nnc(-c2ccccc2)o1,2002*,-1.8,-3.0,5.7,·,·
COc1ccc2nc(C)cc(SCC(=O)Nc3c(C)cccc3C)c2c1,1994*,10.2,26.4*,-3.4,2033,2003
CCOC(=O)c1ccccc1NC(=O)c1cn(-c2ccc(C)c(C)c2)c(=O)c2ccccc12,3144*,9.0,130.3*,-0.9,1817,1904
CCOC(=O)Nc1ccccc1C(=O)Nc1cc(C)cc(C)c1,1463,5.7,4.5,-0.9,1754,1456
Cc1c(C(=O)Nc2ccncc2)sc2nc(-c3ccc(F)cc3)cn12,1995*,13.4,21.7,6.3,2289,2105*
COc1cccc(C2C(C(=O)c3ccco3)=C(O)C(=O)N2CCN(C)C)c1OC (stereo not given),1493,-0.4,1.8,-5.4,1861,1530
Cc1ccc2sc3ccc(NC(=O)c4ccccc4Cl)cc3c(=O)c2c1,2846*,11.1,13.1,0.0,·,·
Brc1ccc2nc(-c3c[nH]c4ccccc34)cn2c1,1999*,7.9,6.8,8.8,2053,1691
Cc1cc2nnc(SCC(=O)Nc3cc(S(=O)(=O)N4CCOCC4)ccc3Cl)n2c2ccccc12,1718,2.5,4.9,3.9,1864,2297*
Cc1sc(NC(=O)Cc2ccc3c(c2)OCO3)nc1-c1ccc2c(c1)CCN2C(=O)c1cccc(F)c1,1658,1.6,7.0,-1.2,1641,1615
O=C1NCCCC1C(=O)Nc1ccccc1C(F)(F)F (stereo not given),1473,2.5,1.7,-0.3,·,·
COc1ccc(OC)c(NS(=O)(=O)c2ccc(NC(=O)c3ccc(NS(C)(=O)=O)cc3)cc2)c1,1726,5.4,4.7,4.5,2042,1546
CC1(CCC#N)N=C(SCCC#N)N(c2ccccc2)C1=O (stereo not given),1990*,1.5,7.9,2.4,·,·
CCCCNC(=O)CSc1nc2ccccc2c(=O)n1Cc1ccc2c(c1)OCO2,5232*,18.2,190.0*,2.6,·,·
N#Cc1ccccc1Sc1ccccc1C(=O)OCC(N)=O,1702,0.3,4.1,7.3,1827,1573
O=C1CCCC(=O)N1c1ccc(Oc2ccc(Cl)cc2)cc1,1600,2.8,-1.5,2.0,1686,1801
Cc1cc(OCC(=O)Nc2ccc3oc(-c4ccncc4)nc3c2)ccc1Cl,1643,1.2,8.8,41.5*,·,·
Cc1ccc2nsnc2c1NS(=O)(=O)c1c(C)ccc2nsnc12,1392,12.4,-3.2,4.0,·,·
Cc1ccc(-c2cc(-c3ccccc3)c(C#N)c(N)n2)o1,1836,-4.4,4.7,7.7,·,·
Cc1ccc(S(=O)(=O)N(C)C)cc1NC(=S)N1CCCCC1CO (stereo not given),1518,-9.1,-10.4,2.0,1490,1456
